Laboratory results from the supplement of paper PMC11732987, “Enantioselective OTUD7B fragment discovery through chemoproteomics screening and high-throughput optimisation” (Communications Chemistry, 2025).

Key:
Experiment in all cases: log2 ratio of Biotin-Ahx-Ub-VS probe labelling (fragment/DMSO); higher = less target engagement (more negative = stronger competition), active = hit call of the paper (q ≤ 0.05, log2 ratio ≤ -1)
Settings in all cases: compound concentration: 200 uM; treatment time: 3 h
ALG13 = biological target: T1, ALG13 (UniProt Q9NP73)
T1 sequence (whole entry): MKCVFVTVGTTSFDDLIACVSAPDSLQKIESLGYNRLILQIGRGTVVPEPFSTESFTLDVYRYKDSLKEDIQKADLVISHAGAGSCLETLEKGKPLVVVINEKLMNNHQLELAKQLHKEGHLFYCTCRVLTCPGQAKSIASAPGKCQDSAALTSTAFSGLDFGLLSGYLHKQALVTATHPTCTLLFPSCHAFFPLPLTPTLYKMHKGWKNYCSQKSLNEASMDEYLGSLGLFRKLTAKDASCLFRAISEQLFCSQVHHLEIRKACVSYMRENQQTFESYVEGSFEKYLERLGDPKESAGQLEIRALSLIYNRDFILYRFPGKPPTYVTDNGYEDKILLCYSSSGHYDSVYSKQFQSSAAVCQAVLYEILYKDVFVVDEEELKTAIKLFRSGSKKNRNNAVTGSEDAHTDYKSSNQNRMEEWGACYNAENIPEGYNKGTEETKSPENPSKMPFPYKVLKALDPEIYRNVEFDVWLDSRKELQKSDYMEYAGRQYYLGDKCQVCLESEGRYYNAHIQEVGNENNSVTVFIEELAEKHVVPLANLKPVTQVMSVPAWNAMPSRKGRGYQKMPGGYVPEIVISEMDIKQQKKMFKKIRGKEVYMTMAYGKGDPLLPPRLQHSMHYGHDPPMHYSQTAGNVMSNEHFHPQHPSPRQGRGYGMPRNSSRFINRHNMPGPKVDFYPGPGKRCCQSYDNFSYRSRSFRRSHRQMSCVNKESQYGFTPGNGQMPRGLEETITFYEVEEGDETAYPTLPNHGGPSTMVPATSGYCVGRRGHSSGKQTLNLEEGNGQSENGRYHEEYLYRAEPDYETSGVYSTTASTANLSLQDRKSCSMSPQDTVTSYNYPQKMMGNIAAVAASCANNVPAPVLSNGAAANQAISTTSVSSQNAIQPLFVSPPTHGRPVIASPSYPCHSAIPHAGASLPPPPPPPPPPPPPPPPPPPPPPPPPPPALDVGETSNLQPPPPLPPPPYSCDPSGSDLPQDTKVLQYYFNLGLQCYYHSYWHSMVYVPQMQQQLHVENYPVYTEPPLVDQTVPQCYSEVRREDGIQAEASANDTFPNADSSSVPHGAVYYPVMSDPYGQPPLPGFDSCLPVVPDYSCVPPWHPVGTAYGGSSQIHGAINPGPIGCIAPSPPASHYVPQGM
How it was run: (§1)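 Triplicate samples of HEK293T lysate, 495 µg each, received fragment at 200 µM or vehicle for 3 h, followed by Biotin-Ahx-Ub-VS (0.5 µM final) for 1 h. After NeutrAvidin enrichment of labelled DUBs and LysC/trypsin digestion, peptides were run by diaPASEF LC-MS/MS. The values are average log2 fragment/vehicle ratios from global-median-normalised Spectronaut label-free quantities, tested by unpaired t-test on proteins having ≥2 unique peptides.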

ATXN3 = ATXN3 (UniProt P54252)
Chain of ATXN3 (P54252 whole entry): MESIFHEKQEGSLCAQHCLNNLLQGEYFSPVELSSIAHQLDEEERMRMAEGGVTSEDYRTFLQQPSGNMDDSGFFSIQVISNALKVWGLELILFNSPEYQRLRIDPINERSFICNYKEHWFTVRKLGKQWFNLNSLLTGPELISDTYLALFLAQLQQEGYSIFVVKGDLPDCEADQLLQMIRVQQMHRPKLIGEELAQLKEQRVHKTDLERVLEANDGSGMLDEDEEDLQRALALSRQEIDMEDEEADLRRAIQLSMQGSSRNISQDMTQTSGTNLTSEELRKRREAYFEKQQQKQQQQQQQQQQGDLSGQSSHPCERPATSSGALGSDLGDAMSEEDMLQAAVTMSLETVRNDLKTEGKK
How it was run: as §1

BAP1 = biological target: T2, BAP1 (UniProt Q92560)
T2 sequence (whole entry): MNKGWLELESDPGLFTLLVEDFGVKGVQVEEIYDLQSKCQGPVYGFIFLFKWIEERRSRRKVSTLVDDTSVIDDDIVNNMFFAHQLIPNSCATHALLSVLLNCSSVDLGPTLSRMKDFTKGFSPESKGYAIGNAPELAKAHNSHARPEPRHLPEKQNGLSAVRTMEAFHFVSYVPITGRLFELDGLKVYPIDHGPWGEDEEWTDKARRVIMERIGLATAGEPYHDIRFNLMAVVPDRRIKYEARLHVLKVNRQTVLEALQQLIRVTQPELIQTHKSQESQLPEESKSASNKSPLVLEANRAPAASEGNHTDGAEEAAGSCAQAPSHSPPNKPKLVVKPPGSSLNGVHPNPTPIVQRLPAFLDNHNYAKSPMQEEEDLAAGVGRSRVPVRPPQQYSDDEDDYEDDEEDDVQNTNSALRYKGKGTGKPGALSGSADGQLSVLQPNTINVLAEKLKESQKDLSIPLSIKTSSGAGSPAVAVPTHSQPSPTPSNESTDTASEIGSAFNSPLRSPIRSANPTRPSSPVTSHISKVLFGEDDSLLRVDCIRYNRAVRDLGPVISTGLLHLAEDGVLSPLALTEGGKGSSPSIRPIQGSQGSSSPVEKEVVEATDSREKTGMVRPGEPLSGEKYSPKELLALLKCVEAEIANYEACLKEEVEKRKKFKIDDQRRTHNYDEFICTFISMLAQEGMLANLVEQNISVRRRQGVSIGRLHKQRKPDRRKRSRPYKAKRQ
How it was run: as §1

EIF3F = EIF3F (UniProt O00303)
Chain of EIF3F (O00303 whole entry): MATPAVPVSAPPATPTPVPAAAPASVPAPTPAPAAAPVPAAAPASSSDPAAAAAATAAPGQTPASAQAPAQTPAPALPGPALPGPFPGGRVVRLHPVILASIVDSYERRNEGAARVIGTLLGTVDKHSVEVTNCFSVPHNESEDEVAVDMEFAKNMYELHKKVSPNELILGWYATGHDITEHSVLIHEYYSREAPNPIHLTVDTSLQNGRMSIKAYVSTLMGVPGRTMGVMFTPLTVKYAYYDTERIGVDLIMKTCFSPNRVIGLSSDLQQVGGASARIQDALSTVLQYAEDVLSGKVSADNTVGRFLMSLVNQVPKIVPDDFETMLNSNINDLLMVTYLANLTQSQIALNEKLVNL
How it was run: as §1

EIF3H = EIF3H (UniProt O15372)
Chain of EIF3H (O15372 whole entry): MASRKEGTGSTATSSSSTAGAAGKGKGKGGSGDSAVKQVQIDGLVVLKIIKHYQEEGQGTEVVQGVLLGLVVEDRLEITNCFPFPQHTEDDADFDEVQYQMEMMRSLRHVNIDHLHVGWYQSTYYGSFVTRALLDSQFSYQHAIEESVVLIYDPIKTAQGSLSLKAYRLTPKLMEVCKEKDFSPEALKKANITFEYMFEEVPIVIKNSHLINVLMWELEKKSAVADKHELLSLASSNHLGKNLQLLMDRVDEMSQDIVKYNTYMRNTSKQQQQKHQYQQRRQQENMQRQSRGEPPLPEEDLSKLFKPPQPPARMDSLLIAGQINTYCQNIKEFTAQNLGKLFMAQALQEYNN
How it was run: as §1

FAM105A = biological target: T3, FAM105A (UniProt Q9NUU6)
T3 sequence (whole entry): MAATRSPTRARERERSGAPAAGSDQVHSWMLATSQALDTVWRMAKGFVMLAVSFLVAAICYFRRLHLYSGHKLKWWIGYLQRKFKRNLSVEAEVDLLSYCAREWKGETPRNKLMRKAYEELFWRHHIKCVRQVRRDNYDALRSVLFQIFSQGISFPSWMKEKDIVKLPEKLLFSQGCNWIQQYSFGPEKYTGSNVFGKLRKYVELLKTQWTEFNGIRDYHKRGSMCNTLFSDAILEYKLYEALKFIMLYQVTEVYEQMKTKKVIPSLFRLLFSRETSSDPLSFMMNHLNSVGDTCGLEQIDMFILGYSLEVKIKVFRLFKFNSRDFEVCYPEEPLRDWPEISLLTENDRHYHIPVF
How it was run: as §1

OTUB1 = OTUB1 (UniProt Q96FW1)
Chain of OTUB1 (Q96FW1 whole entry): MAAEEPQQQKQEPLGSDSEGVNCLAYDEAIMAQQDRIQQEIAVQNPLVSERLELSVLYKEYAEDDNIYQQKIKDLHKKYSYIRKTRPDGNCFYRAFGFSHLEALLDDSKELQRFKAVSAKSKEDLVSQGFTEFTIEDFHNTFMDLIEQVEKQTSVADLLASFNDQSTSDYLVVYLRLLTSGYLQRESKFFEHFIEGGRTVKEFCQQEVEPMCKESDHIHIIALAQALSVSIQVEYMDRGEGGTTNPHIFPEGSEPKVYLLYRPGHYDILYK
How it was run: as §1

OTUD4 = biological target: T4, OTUD4 (UniProt Q01804)
T4 sequence (whole entry): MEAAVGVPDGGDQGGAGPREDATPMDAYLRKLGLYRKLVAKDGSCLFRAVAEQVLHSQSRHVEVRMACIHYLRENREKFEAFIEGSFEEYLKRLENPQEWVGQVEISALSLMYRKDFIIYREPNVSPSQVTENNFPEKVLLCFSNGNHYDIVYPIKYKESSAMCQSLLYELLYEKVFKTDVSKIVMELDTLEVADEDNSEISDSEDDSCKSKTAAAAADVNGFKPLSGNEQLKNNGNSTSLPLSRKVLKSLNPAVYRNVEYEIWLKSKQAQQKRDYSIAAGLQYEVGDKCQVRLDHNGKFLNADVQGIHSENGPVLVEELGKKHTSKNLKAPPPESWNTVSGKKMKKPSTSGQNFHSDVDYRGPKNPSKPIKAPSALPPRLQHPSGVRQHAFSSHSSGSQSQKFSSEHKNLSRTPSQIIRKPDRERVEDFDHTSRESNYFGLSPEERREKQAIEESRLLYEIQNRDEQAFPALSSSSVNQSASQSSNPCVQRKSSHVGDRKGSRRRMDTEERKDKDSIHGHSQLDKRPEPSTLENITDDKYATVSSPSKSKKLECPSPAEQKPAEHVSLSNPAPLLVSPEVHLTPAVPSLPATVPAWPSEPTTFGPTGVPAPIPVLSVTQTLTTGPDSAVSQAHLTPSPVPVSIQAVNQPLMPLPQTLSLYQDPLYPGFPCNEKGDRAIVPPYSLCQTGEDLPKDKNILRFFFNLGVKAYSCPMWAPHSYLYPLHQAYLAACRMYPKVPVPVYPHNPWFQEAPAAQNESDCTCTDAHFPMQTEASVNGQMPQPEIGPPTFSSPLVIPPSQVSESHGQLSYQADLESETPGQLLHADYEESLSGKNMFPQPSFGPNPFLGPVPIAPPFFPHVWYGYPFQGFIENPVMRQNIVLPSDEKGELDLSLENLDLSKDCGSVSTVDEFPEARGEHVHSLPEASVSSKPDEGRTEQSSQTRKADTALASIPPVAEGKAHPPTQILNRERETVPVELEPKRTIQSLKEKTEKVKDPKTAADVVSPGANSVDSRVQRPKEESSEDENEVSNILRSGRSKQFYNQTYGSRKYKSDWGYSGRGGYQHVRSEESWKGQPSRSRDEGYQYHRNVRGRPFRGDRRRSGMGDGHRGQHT
How it was run: as §1

OTUD5 = biological target: T5, OTUD5 (UniProt Q96G74)
T5 sequence (whole entry): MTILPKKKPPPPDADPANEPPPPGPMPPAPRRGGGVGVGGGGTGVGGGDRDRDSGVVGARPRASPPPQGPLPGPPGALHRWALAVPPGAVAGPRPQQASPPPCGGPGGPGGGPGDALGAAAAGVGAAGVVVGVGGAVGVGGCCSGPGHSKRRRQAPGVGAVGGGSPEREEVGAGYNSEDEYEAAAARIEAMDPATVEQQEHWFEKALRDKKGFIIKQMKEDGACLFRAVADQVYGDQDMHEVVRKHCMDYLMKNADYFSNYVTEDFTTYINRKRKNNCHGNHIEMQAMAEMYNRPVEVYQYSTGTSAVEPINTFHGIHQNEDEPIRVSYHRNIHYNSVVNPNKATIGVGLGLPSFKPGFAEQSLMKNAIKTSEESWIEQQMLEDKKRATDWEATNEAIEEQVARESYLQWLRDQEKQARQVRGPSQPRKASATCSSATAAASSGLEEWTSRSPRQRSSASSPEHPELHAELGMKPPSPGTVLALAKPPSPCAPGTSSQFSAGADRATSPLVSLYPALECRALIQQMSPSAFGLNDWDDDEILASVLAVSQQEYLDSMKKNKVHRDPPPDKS
How it was run: as §1

Measured: log2 ratio of Biotin-Ahx-Ub-VS probe labelling

Cc1cc(NC(=O)CCl)n(-c2ccccc2)n1
active: BAP1 -3.5
inactive: ALG13 -0.0258 | ATXN3 -0.205 | EIF3F -0.154 | EIF3H 0.0602 | FAM105A 0.513 | OTUB1 -0.315 | OTUD4 0.184 | OTUD5 -0.222
